Source: PubChem BioAssay (several laboratories)
Sampled rows, rich in hits. Any-hit rate of the full collection: about 6.6%.
MPTP inh: blocks calcium-induced mitochondrial swelling; isolated mouse mitochondria, Ca2+ swelling absorbance, 30 min; inhibition, % at 10 µM; 360,000 tested, 1.4% active; AID 602449;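 active means inhibition of 50% or more, scaled per plate between neutral and stimulator controls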;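 further: 0% = DMSO wells given calcium and 100% = 1 mM EGTA wells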
CSC inhib: cancer stem cell inhibition | 300,000 tested, 1.1% active | inhibition, % at 7.5 µM | cancer stem cell-like cells viability, luminescence; in the data active means inhibition above about 75%; inconclusive means no clear call, values can overlap the other calls; tested in HMLE shEcad cells
GRIN3A LBD mod: NR3A (human) ligand-binding domain modulation; NR3A LBD differential scanning fluorimetry, Tm shift; 0% = protein alone, 100% = glycine-bound protein; Tm shift relative to glycine control, % at 25 µM; 340,000 tested, 2.5% active; AID 1259313;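 active means melting temperature shift of at least 10% of the positive control shift, at one fixed dose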
Gli-Sufu block: Gli-Sufu pathway antagonism | Sufu-KO-LIGHT fibroblasts, Gli luciferase reporter luminescence | inhibition, % at 5 µM | 340,000 tested, 0.74% active | AID 588413;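 active means inhibition above about 55%, limit read from the data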;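 further: 0% = DMSO-treated cells and 100% = wells with medium but no cells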
Mdm2-MdmX inh: disrupts the human Mdm2-MdmX interaction. inhibition, % at 8 µM. O15151+Q00987. SaOS-2 split-luciferase Mdm2/MdmX complementation, luminescence. 330,000 tested, 3% active;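 active means inhibition of at least 50% at 8 µM in the primary screen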
Target sequence (O15151 whole entry, looked up): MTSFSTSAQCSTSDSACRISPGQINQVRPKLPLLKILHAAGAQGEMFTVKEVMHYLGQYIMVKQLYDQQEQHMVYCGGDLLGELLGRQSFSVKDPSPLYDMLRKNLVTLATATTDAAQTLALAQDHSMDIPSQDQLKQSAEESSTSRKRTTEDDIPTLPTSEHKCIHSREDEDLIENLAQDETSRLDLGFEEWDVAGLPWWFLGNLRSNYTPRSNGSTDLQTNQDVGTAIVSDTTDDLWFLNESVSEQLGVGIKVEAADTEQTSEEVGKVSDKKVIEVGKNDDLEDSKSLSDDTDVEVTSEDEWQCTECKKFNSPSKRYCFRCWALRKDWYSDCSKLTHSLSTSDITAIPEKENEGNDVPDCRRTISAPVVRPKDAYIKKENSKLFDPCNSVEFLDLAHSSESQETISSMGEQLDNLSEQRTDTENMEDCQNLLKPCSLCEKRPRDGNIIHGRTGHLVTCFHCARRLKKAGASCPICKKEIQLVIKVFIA
Target sequence (Q00987 whole entry, looked up): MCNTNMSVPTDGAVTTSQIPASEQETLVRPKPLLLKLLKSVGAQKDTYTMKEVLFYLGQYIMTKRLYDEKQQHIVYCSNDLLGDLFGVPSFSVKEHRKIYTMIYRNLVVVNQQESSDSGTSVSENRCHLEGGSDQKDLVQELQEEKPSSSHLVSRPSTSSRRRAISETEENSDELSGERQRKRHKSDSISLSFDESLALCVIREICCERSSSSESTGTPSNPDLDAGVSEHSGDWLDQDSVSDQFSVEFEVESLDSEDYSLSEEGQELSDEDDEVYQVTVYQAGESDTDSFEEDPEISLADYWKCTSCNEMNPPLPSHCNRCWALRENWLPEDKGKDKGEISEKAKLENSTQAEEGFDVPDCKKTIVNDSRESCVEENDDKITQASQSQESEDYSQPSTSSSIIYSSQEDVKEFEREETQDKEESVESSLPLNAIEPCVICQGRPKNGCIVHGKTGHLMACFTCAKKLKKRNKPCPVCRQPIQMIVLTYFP
Beta apoptosis: beta cell apoptosis inhibition; INS-1E cytokine-induced death, ATP luminescence, 48 h; percent of positive-control rescue, neutral wells zero; protection from apoptosis, % (concentration not given with the values); 300,000 tested, 0.8% active;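 active means Every replicate reaches about 75%, or at least half do and their mean reaches it too, limit read from the data; inconclusive means At least half of replicates reach the limit but their mean does not; inactive means Under half of replicates reach the limit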;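 further: 0% = cytokine-treated negative control wells and 100% = positive control rescue; higher means more ATP so stronger rescue from cytokine killing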
Mdm2 MdmX conf: human Mdm2/MdmX binding inhibition, confirmed; shares compounds with Mdm2-MdmX inh; luminescent assay; inhibition, % at 8 µM; 10,000 tested, 55% active; in the data active means inhibition above about 40%
FLuc counter: full-length luciferase inhibition in Mdm2/MdmX counter-screen; SaOS-2 full-length luciferase counterscreen, luminescence; AID 504607; shares compounds with Mdm2-MdmX inh; 6,200 tested, 77% active; inhibition, % at 8 µM;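 active means mean inhibition at 8 µM reaching about 37%, which flags the compound as non-specific, limit read from the data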;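 further: p53-null SaOS-2 cells with luciferase driven by a doxycycline-inducible promoter; compound on cells about two nights before reading with doxycycline added after day one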
* marks the source's active call; other numbers are inactive results; ? = inconclusive; / = not tested or not shown.

SMILES	MPTP inh	CSC inhib	GRIN3A LBD mod	Gli-Sufu block	Mdm2-MdmX inh	Beta apoptosis	Mdm2 MdmX conf	others
c1ccc(-n2ncc3c(NCCCN4CCOCC4)ncnc32)cc1	-4	-13	2	-56	-36	-8	/
CC(C)(C)c1ccc(/C=C/C(=O)Nc2nncs2)cc1	11	-2	1	-56	-54	-1	/
COc1cc(C2CC(c3cccs3)=NN2C(=O)CCl)ccc1OC(F)F (stereo not given)	0	34	0	13	99*	/	100*	FLuc counter=51*
O=c1cc(-c2ccccc2)[nH]n1-c1nc2ccccc2[nH]1	2	112*	-8	28	95*	34	25
Cc1ccc(C(=O)c2no[n+]([O-])c2C(=O)c2ccc(C)cc2)cc1	-2	36	-1	8	51*	4	9
Cc1cccc(N2CCN(C(=O)c3ccc(Cl)c(S(=O)(=O)NCc4ccco4)c3)CC2)c1C	1	51	2	10	70*	4	74*	FLuc counter=42*
CN1CCN(c2ccc(C(=O)c3cn(-c4ccc(F)c(Cl)c4)nn3)cc2)CC1	1	70	-3	2	81*	-1	42*	FLuc counter=91*
Oc1ccc(/C=N/Nc2nc(N3CCCCCC3)nc(N3CCCCCC3)n2)c(O)c1	5	/	15*	-9	66*	2	-13
C=CCn1c(SCC(=O)N(CC)C2CCS(=O)(=O)C2)nc2scc(-c3ccccc3)c2c1=O (stereo not given)	-1	/	0	3	/	/	/
COC(=O)c1cccc(NC(=O)NC(=O)c2ccccc2Cl)c1	1	7	0	-83	27	3	/
CCOc1cccc2sc(N(CCN(C)C)C(=O)c3cc4ccccc4cc3OC)nc12	0	33	0	11	69*	7	28
CN(C)C(=O)CCc1ccc2c3c([nH]c2c1)[C@]1(C)[C@@H](C(=O)N2CCCCC2)C[C@H](CC(=O)NCc2ccco2)C(=O)N1CC3	0	/	2	1	13	/	/
CCOC(=O)c1c(NC(=O)CSc2nnnn2-c2ccccc2OCC)sc2c1CC(C)(C)NC2(C)C	1	56	0	39	58*	37	41*	FLuc counter=73*
COC(=O)C1=C(NC(C)=O)CCS1	1	0	2	-5	-5	-1	/
C/C(=N\NC(=O)c1cc(C)oc1C)c1ccc2ccccc2c1	0	8	-28	0	22	9	/
CC[C@]12c3[nH]c4ccc(Cl)cc4c3CCN1C(=O)[C@@H](CC(=O)NC/C=C(\C)CCC=C(C)C)C[C@@H]2C(=O)N1CCN(C(=O)c2ccco2)CC1	-1	/	-7	1	66*	/	-11
COc1cc(C(O)c2nc(-c3ccncc3)cs2)ccc1F (stereo not given)	2	/	/	/	/	/	/
S=c1nc2ccccc2c2nc(-c3ccccc3)[nH]n12	2	-6	-10	26	-20	35	/
Cc1ccc(C)c(C(=O)CCC(=O)NNC(=O)c2cccs2)c1	-1	-3	0	-10	24	2	/
CN=Cc1nc(-c2ccccc2)oc1O	0	2	-16	4	-12	2	/
Cc1ccc(NC(=S)NCc2ccc3[nH]c4c(c3c2)CCCC4)cc1	3	/	11*	1	72*	-4	8
COc1ccc(C)cc1NC(=O)n1ncc2cc(Cl)ccc21	-2	9	-1	-6	15	3	/
COc1ccc2[nH]c3nc(SCC(=O)Nc4ccc5c(c4)OCO5)nnc3c2c1	1	/	2	5	66*	1	6
CC(=O)c1ccc2noc(-c3ccccc3)c2c1	-1	-15	5	-2	5	-11	/
Cc1ccc(-c2csc3ncnc(N4CCN(S(=O)(=O)c5cccs5)CC4)c23)cc1	1	/	1	9	51*	19	18
SMILES	MPTP inh	CSC inhib	GRIN3A LBD mod	Gli-Sufu block	Mdm2-MdmX inh	Beta apoptosis	Mdm2 MdmX conf	others
CCOC(=O)C1=CCN(S(=O)(=O)c2ccc(F)cc2)C1c1ccc(Cl)c(Cl)c1 (stereo not given)	0	/	/	/	/	/	/
Cc1noc(C)c1NC(=O)N(C)C[C@H]1OCc2cnnn2CCCC(=O)N([C@@H](C)CO)C[C@H]1C	0	/	/	/	/	/	/
O/N=C/c1ccc(-c2cc(Cl)ccc2Cl)o1	1	19	0	-10	57*	0	42*	FLuc counter=53*
Cc1cccc(NC(=O)COC(=O)c2cccc3c2C(=O)c2ccccc2C3=O)c1C	-1	8	-13	9	31	5	/
CCOC(=O)c1c(NC(=O)CSc2nnnn2-c2ccccc2)sc2c1CC(C)(C)NC2(C)C	1	39	-1	26	55*	-1	20
CC(C)Cc1nc2oc3c(Cl)ncnc3c2c2c1CCCC2	5	76*	0	5	68*	3	9
CCOC(=O)C1=C(C)N(CCCC(=O)O)C(=O)NC1c1ccc2ccccc2c1 (stereo not given)	-1	-7	-2	-6	-7	-5	/
CN1CCN(c2ccc([N+](=O)[O-])cc2C(=O)N2CCOCC2)CC1	-1	-4	2	3	-9	-8	/
Cc1ccccc1-c1cc(C(=O)N2CCCC2)c2ccccc2n1	-1	3	-2	8	-9	-10	/
CCOC(=O)c1c(-c2ccccc2)csc1N1C(=O)Nc2ccccc2N1O	3	-25	-2	-3	-8	1	/
CCCn1c(N)c(C(=O)CSc2nc3ccccc3s2)c(=O)[nH]c1=O	1	42	-2	-8	82*	7	79*	FLuc counter=49*
O=C(O)c1ccccc1NS(=O)(=O)c1ccc2ccccc2c1	1	-12	-9	-29	-90	-4	/
O=c1cc(N2CCN(c3ccccc3)CC2)[nH]c(=O)n1C1CCCCC1	-2	49	-1	6	67*	-28	66*	FLuc counter=56*
CCC(=O)Nc1cccc(C(=O)/C=C/c2ccc(F)cc2)c1	4	55	-1	-22	89*	6	48*	FLuc counter=45*
COc1ccccc1/C=C/C(=O)c1c2c(c(C)[nH]c1=O)CCCC2	-1	/	-3	5	85*	-16	99*	FLuc counter=56*
Cn1c(=O)[nH]c(=O)c2c1nc(N1CCN(c3ccccc3)CC1)n2CCSc1ncccn1	-2	/	5	1	54*	-7	24
CN(CC(=O)Nc1cccc(F)c1)CC(=O)N1CCCCC1	0	/	2	2	29	-1	/
Cc1ccc2nc(-c3ccccc3)cn2c1	0	-18	-1	18	67*	32	58*	FLuc counter=32
Nc1ccc(C(=O)OCc2nc3cc4ccccc4cc3[nH]2)cc1	0	42	5	0	74*	-1	82*	FLuc counter=34
Cc1c(C(=O)NCc2cccc(C(F)(F)F)c2)sc(=O)n1Cc1ccc(C(=O)N(C)C)cc1	-2	/	/	/	/	/	/
COc1cc(C(=O)NNC(=O)COc2ccc(Cl)cc2)ccc1OCC(=O)N1CCOCC1	-1	8	1	-3	-5	-3	/
